Reference: ChEMBL document CHEMBL4513216, “Probing the Open Global Health Chemical Diversity Library for Multistage-Active Starting Points for Next-Generation Antimalarials” (ACS Infect Dis, 2020)
In all, about 69,000 compounds went through this assay and about 8,600 (12%) showed an effect of 50% or more. What follows is part of a selection rich in strong results, with near analogues and random picks from the rest.

These compounds were tested on Plasmodium berghei (assay: Screen against P. berghei liver stage (PbLuc), transformed with Luciferase, at 10uM). Details: tested at 10 uM.
Format: functional, HepG2

Structure (SMILES) | INHIBITION [%]
Cc1cnc(N2CCO[C@@H]3CC(COCc4cccnc4)C[C@H]32)nc1 (stereo not given in full) | 45.4
COc1ncc(C(=O)N(Cc2cnn(C)c2)C(C)C)cn1 | 22
COc1ccc(C)cc1CN(Cc1ncc(C)o1)C1CCN(C)C1 (stereo not given) | 23.7
Cc1nc(CN2CCCC(N(C)CCc3ccncc3)C2)no1 (stereo not given) | 25.7
COCCNc1cc(-c2ccccc2C(N)=O)c2cc[nH]c2n1 | 60.3
Cc1cc(CN(C)C(=O)c2cccc(N3CCCS3(=O)=O)c2)no1 | 42
CCn1cc(CN2CCC(CN3CCCCC3)CC2)cc1C#N | 6.88
CCN(CC)CCNC(=O)CCc1c(C)nn(-c2ccccc2Cl)c1C | 48
CCn1cc(C(=O)N(C)[C@@H]2CC[C@@H](N3CCCC3)[C@@H]2O)c(C)n1 | 12.335
COC(=O)c1cccc(S(=O)(=O)NC(=O)COC2CCCCC2)c1 | 38.8
Cc1nc(C2CCCN2CCCS(=O)(=O)N(C)C)no1 (stereo not given) | 54.3
COCCN(C)C(=O)Nc1cc2c(cc1SC)OCCO2 | -34
CCCc1nnc(N2CCC(N3CCCCCC3)CC2)o1 | 23.3
CC(CNC(=O)N1CCN(Cc2ccon2)CC1)N(C)C1CC1 (stereo not given) | 4.62
CC(=O)N1N=C(c2ccccc2)OC1C(=O)NCCc1ccc(Cl)cc1 (stereo not given) | -53.7
COC1CCN(c2ccc(F)cc2CN(C)S(C)(=O)=O)CC1 | 4.52
CC(=O)N(Cc1ncc(C(C)C)o1)C1CCN(Cc2ccno2)C1 (stereo not given) | 0.1995
Cn1ncc(N2CCOC(CCNC(=O)NC(C)(C)C)C2)cc1=O (stereo not given) | 71.2
O=C(CSCC1CC1)N1CCCN(c2ccc(F)cc2)CC1 | 59.4
COc1cc(CSc2nnc(N)n2C2CC2)ccc1SC | 0.348
Cc1cc(Nc2nc(C)cc(C)n2)cc(C2CCCN2)n1 (stereo not given) | 49.2
COC1[C@@H]2CC[C@H]1CN(c1nc(C)nc3sccc13)C2 (stereo not given in full) | 72.6
COCc1cn(CC2CCN(Cc3c(C)[nH]c4ccccc34)CC2)nn1 | 15.8
Cc1cnn(CC2CCCN2Cc2noc(-c3ccccc3)n2)c1 (stereo not given) | 23.5
CNC(=O)c1cc2c(nc1NCC1CC1)CCN(c1ncccn1)CC2 | -17.1
Cc1cnn(CCC(=O)N2CCN(C(=O)C3CC3)[C@@H]3CS(=O)(=O)C[C@@H]32)c1 | 3
OCCCNc1nc(O)c2c(n1)-c1ccccc1CC21CCCCC1 | 77.2
O=C1[C@H]2CN(Cc3ccc(F)cc3)C[C@H]2CN1c1ccsc1 | 22.9

Structure (SMILES) | INHIBITION [%]
CN1CCN(Cc2cnn(-c3ccccc3Cl)c2)[C@H]2CS(=O)(=O)C[C@H]21 | -54.8
COc1ncccc1CNC(=O)c1cnc(C)cn1 | -7.7
c1ccc(CO[C@H]2CC[C@H]3[C@H]2OCCN3Cc2nccs2)nc1 | 22.2
O=C(C1=CCCCC1)N1CCC2(CC1)COC(COc1ccccn1)C2 (stereo not given) | 3.41
O=C(NCCc1cc2nc(-c3ccncc3)ccn2n1)C1CCOCC1 | 17.14
FC(F)(F)c1ccccc1CCC1CCCN(Cc2cscn2)C1 (stereo not given) | 76.7
CN(C)C[C@H]1OC[C@@H]2CCN(C(=O)c3ccco3)C[C@@H]21 | -4.56
c1cnc(N2CCC3(COCc4cnc(-c5cccnc5)nc43)C2)nc1 (stereo not given) | 59.7
Cc1nccn1[C@@H]1CC[C@@H](N(C)S(=O)(=O)c2ccccc2F)[C@H]1O | -0.05
O=C(CCOc1ccccc1F)N1CCOCC1 | 48.2
Cc1cc(N2CCC(N(C)C(=O)Nc3ccccc3)CC2)nc(C)n1 | 4.71
CC(SCC(=O)N(C)CC(=O)NC1CC1)c1ccc(F)c(F)c1 (stereo not given) | -18.9
Cc1ncsc1C(=O)OCC1CCN(c2ccccc2)C1 (stereo not given) | 89.4
CCc1cccc2cc(CNCCOC)c(=O)[nH]c12 | 24.95
CCCN1CCN(Cc2cccc(OC)c2)[C@H]2CS(=O)(=O)C[C@H]21 | 53.2
COc1c(CNCc2ccc(N(C)C)nc2)c(C)nn1C | 11.25
Cc1ccc(N2CC3(COCCN(Cc4cnn(C)c4)C3)OCC2=O)s1 (stereo not given) | 31.7
CCOC(=O)N1CCN(C(=O)c2cc(-c3ccc(Cl)cc3Cl)on2)CC1 | -6.91
O=C(CC1Cn2ncnc2NC1=O)Nc1ccc(F)c(F)c1 (stereo not given) | 26.7
COc1cc(CN(C)[C@@H]2COC[C@H]2c2ccc(F)cc2)cc(OC)c1 | 10.635
COCCC1COC2(CCN(C(C)=O)CC2)C1 (stereo not given) | 20.1
Cc1nccn1[C@@H]1CC[C@@H](NC(=O)CCCn2cccn2)[C@H]1O | 4.13
c1cncc(-c2ccc3c(c2)CCC32CCNCC2)c1 | 57.1
Cc1nc(-c2cnn(C)c2)nc2c1CN(C(=O)c1cccnc1)CC2 | -4.99
COc1ccc(CN)c(OC(F)F)c1 | 48.9
Cc1ncc2c(n1)CN(Cc1nc(-c3ccsc3)oc1C)CC2 | -4.92
O=S1(=O)C[C@@H]2[C@H](C1)N(Cc1cc(F)cc(Cl)c1)CCN2CCO | 58.5
